Measured values reported in PubChem BioAssay.
Unmarked numbers belong to inactive results.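 The calls were made as follows: active = RAM network inhibition above 8.4% in each of two replicates, 3 SD over the compound average; inconclusive = above 8.4% inhibition in only one replicate; inactive = 8.4% inhibition or less in each replicate.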

test: RAM signaling pathway blockade in yeast – S. cerevisiae, Pdr1DBD-CYC8 efflux-inhibited sensitized strain, primary screen (AID 1298);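 also: 0% = DMSO untreated cells without growth and 100% = 10 µM 1-NA-PP1 full growth; higher means more yeast growth rescued from 5-FOA killing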; settings: S. cerevisiae cbk1-as DSE1-URA3 strain, 5-FOA growth OD615, 2 d; at 50 µM; stronger effect = higher value

Row | SMILES | RAM network inhibition [%]
1 | CCOC(=O)c1ccc2c(c1)NC(=O)C(N1CCN(c3ccc(OC)cc3)CC1)S2 (stereo not drawn) | 6.45
2 | Nc1ccc2nc(-c3ccc(Cl)cc3)[nH]c2c1 | 4.58
3 | CCOC(=O)c1c(N=CN(C)C)c(C#N)n2c1CCC2 | 5.49
4 | Cc1ccc(C(=O)Nc2ccc(S(=O)(=O)N3CCN(C)CC3)cc2)o1 | 3.17
5 | CC(=O)c1cccc(NC(=O)c2cc3ccccn3n2)c1 | -0.31
6 | Cc1cc(Nc2ccc(F)cc2C)n2nc(C)nc2n1 | 5.08
7 | CCSC1=C(C#N)C(c2ccccc2C)CC(=O)N1 (stereo not drawn) | 4.78
8 | CCOc1ccc(NC(=O)Nc2ccc3c(c2)N(C)C(=O)CS3)cc1 | 5.76
9 | CCN(CC)C(=O)C1CCCN(C/C=C/c2ccccc2)C1 (stereo not drawn) | -1.53
10 | N#CCCCSc1nnc(-c2ccc(Cl)cc2)n1-c1ccccc1 | 4.2
11 | CCCC(=O)NCCc1cc2ccc(C)c(C)c2[nH]c1=O | 4
12 | Cc1ccc(-c2ccc(CCC(=O)O)n2C(C)C)cc1 | 4.37
13 | COc1ccc(S(=O)(=O)N2Cc3ccccc3CC2C(=O)O)cc1OC (stereo not drawn) | 5.1
14 | Cc1ccc(-c2csc(N3CCC(C(N)=O)(N4CCCCC4)CC3)n2)cc1 | 2.58
15 | Clc1ccc(NCn2cncn2)nc1 | 3.18
16 | O=C(CN1CCCCC1)Nc1nnc(-c2ccccc2)s1 | 0.64
17 | CCOC(=O)N1CCN(CC(=O)c2ccc3c(c2)CCN3C(C)=O)CC1 | 6.23
18 | CN(C)S(=O)(=O)c1ccc(C(=O)Nc2ccc(Cl)cc2)cc1 | 3.74
19 | CCOc1ccc(N(CC(=O)Nc2ccc3c(c2)OCCO3)S(=O)(=O)c2c(C)noc2C)cc1 | 4.67
20 | CCOC(=O)c1c(C2CCN(C(=O)OCC)CC2)nc2ccccn12 | 2.43
21 | Nc1nc2c(c3c1c(=O)oc1ccccc13)CCCCC2 | 2.05
22 | O=C1CN(C(=O)c2ccc(Br)o2)C(c2ccccc2)c2cc(F)ccc2N1 (stereo not drawn) | 2.36
23 | Cc1cc(=O)c2c(C)nn(-c3ccccc3)c2[nH]1 | 1.4
